Pf growth 48h = Primary qHTS for delayed death inhibitors of the malarial parasite plastid, 48 hour incubation; P. falciparum luciferase growth in erythrocytes, 48 h; AID 504832, 2011; Potency, µM (titrated, usually from 28.7 µM), actives largely listed as inhibitors; 5.9% of 310,000 active
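Firefly luciferase activity from engineered P. falciparum reports growth; inhibitors lower the luminescent signal. Cultures contained 2% hematocrit erythrocytes at 0.1% final parasitemia.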
AMA1 RON2 block = qHTS for Inhibitors of AMA1-RON; Towards Development of Antimalarial Drug Lead: Primary Screen | Plasmodium falciparum AMA1 (3D7) - RON2 peptide interaction | AlphaScreen AMA1-biotinylated RON2 peptide binding | Potency, µM (titrated, usually from 58.2 µM), hits mostly inhibitors | 0.2% of 360,000 active; note: nearly all actives have a fitted effect of over 45% in size
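AMA1 (3D7) with his tag at 25 nM final met compounds first, then biotinylated RON2 peptide at 25 nM; detection used donor plus acceptor beads, 10 µg/mL apiece, read by AlphaScreen after 30 min at room temperature.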
NS1 function inh = qHTS Assay for Inhibitors of Influenza NS1 Protein Function; Potency, µM (titrated, usually from 46.1 µM); 0.4% of 270,000 active; AID 2326, 2010; calls by dose curve; note: actives are rising curves; nearly all actives have a fitted effect of over 50% in size
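S. cerevisiae expressing influenza A NS1, grown in glucose, washed, then diluted 1:100 into pH 6.0 -URA galactose medium with 23 nl compound. Growth recovery read as OD600; NS1-free strain serves as control.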
SARS PLpro yeast = qHTS of Yeast-based Assay for SARS-CoV PLP. Potency, µM (doses to about 32.9 µM), hits mostly activators. 0.19% of 330,000 active. S. cerevisiae expressing SARS-CoV PLpro, growth rescue; calls by dose curve; note: nearly all actives have a fitted effect of over 55% in size
Pf growth 96h = Primary qHTS for delayed death inhibitors of the malarial parasite plastid, 96 hour incubation; P. falciparum luciferase reporter growth, 96 h; AID 504834, 2011; Potency, µM (series often up to 28.7 µM), usual class: inhibitors; 6.9% of 320,000 active
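P. falciparum expressing integrated firefly luciferase, in erythrocytes at 2% hematocrit, 0.05% parasitemia, incubated with compounds 96 h at 37 C, 5% CO2. Growth inhibition read as loss of luminescence; two-generation exposure targets delayed-death apicoplast inhibitors.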
HCV inh = qHTS Assay for Inhibitors of Hepatitis C Virus (HCV). Huh7.5.1 HCVcc-Cre infection, luciferase reporter, 44 h. Potency, µM (titrated, usually from 41.8 µM), most hits filed as inhibitors. 3.4% of 340,000 active. AID 651820, 2012
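After 44 h co-culture of compound, cells and HCVcc-Cre (~0.5 moi), substrate is added for 15 min at room temperature and luciferase measured over 15 sec. Cells were seeded at 1,000/well and pre-cultured 4 h.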
Numbers stand for hits; – = inactive; ? = inconclusive; · = not tested or not shown; [ ] = dose if it differs, or a comment. Compounds with a hit are over-represented: about 12% of the library has one in this group of screens. Unless noted, calls come from the whole dose curve; as a rule, active = well fitted curve in the direction sought with a large enough effect; inconclusive = small, poorly fitted or top-dose-only effect, or another doubt; inactive = no such curve, though single readings can be large; an effect the other way counts as inactive or inconclusive.

SMILES	Pf growth 48h	AMA1 RON2 block	NS1 function inh	SARS PLpro yeast	Pf growth 96h	HCV inh
COc1ccccc1NC(=O)N1CCN(CCc2ccccc2)CC1	4.15µM	–	–	–	–	–
CC1=C(C(=O)Nc2ccccc2C)C(c2ccc(C)o2)n2c(s/c(=C/c3ccccc3)c2=O)=N1 (stereo unspecified)	2.94µM	–	–	–	·	?
Cc1cccc(N=N/C(=C\O)C(=O)c2ccc(Br)cc2)c1	–	–	·	–	–	10µM
COc1ccc(C(=O)NC2CC2)cc1OC1CCN(Cc2cc(C)c(C)cc2C)CC1	?	–	–	–	?	?
CCOC(=O)C1=C(C)N=C2SC(C)C(=O)N2C1c1ccccc1 (stereo unspecified)	?	–	–	–	–	–
COc1ccc(/C=N/Nc2cc(C)nc3ccc(Br)cc23)cc1	0.262µM	?	–	–	0.465µM	6.31µM
Cn1c(=O)c2c(nc(N3CCN(c4ccccn4)CC3)n2Cc2ccccc2Cl)n(C)c1=O	9.3µM	–	–	–	13µM	?
CC1CC(C)CN(CCCNC(=O)C2CCC(=O)N2C2CCCC2)C1 (stereo unspecified)	–	–	–	–	10.4µM	–
Cc1ccc(S(=O)(=O)[N-]c2nc3ccccc3nc2-n2cc[n+](Cc3ccccc3)c2)cc1	4.15µM	–	–	–	1.47µM	?
Cc1cccc(C2c3[nH]c4ccccc4c3CCN2Cc2cnn(-c3ccc(F)cc3)c2)n1 (stereo unspecified)	10µM	–	–	–	–	–
Cc1cccc(OCCC(=O)Nc2ccc(C)c(S(=O)(=O)N3CCCCC3)c2)c1	–	–[11.6 µM]	–	–	?	3.2µM
COCCN1C(=O)/C(=C/c2ccc(Oc3ccc([N+](=O)[O-])cn3)c(OC)c2)SC1=Nc1ccccc1	–	–	–	–	1.5µM	?
CCOc1ccc(NC(=O)Nc2cccn(Cc3ccccc3)c2=O)cc1	–	–	–	–	?	10µM
COc1cccc(CN2CCN(C(=O)c3ccc(-c4ccccc4)cc3)CC2)c1OC	–	–	–	–	2.9µM	–
O=C(CSc1nc2ccc(S(=O)(=O)N3CCOCC3)cc2[nH]1)N1CCOCC1	·	–	–	–	1.9µM	–
COc1ccc(C(=O)N2CCCCCC2)cc1OC1CCN(C(C)=O)CC1	–	–	–	–	10.4µM	·
CC(C)=CCN1CCN(Cc2c[nH]c3ccccc23)CC1CCO (stereo unspecified)	–	–	–	–	2.94µM	–
CC(C(=O)NCC1CCCO1)n1cc([N+](=O)[O-])cn1 (stereo unspecified)	–	–	·	–	?	–
COc1cc(O)cc2c1[C@@H]1Oc3c(ccc(O)c3CC=C(C)C)[C@@H]1CO2	·	–	·	·	·	?
CCOC(=O)C1=C(CSc2nc3c(cc2C#N)CN(C)CC3)OC(N)=C(C#N)C1c1ccc(Cl)cc1 (stereo unspecified)	?	?	–	–	?	12.6µM
COc1ccc(-c2nc3ccc(C)cn3c2NCc2ccccc2)cc1SC1CCCCC1	10.4µM	–	·	–	6.57µM	?
C[C@H](CO)N1C[C@H](C)[C@@H](CN(C)S(=O)(=O)c2ccc(F)cc2)Oc2c(NS(=O)(=O)c3ccc(F)cc3)cccc2C1=O	·	–	·	–	·	–
CCOC(=O)C1=C(COC(=O)Cc2ccc(Cl)cc2)NC(=O)NC1C (stereo unspecified)	–	–	·	–	–	–
O=C(Nc1cc(S(=O)(=O)N2CCOCC2)ccc1N1CCOCC1)c1cccc(Cl)c1	·	–	·	·	·	·
CCOc1ccc(C(=O)CC(C(=O)O)N2CCCCC2)cc1 (stereo unspecified)	–	–	·	–	?	?
CC(Sc1nc2sc3c(c2c(=O)n1-c1ccccc1)CCCC3)C(=O)O (stereo unspecified)	–	–	–	–	–	–
CC(=O)c1ccc2c(c1)N(CCCN1CCC(CCO)CC1)c1ccccc1S2	8.1µM	–	·	·	?	3.2µM

Bioassay records from PubChem BioAssay.
